Screening results from PubChem BioAssay.
JMJD2A Tudor inh = blocks the human JMJD2A Tudor domain | AlphaScreen JMJD2A-Tudor / H3K4me3 peptide binding | O75164 | Potency, µM (series often up to 114 µM), for the others: at the highest dose activity change, negative = inhibition, usual class: inhibitors | 4.4% of 390,000 active | AID 504339; note: % is set by controls: 0 for no effect and ±100 for the full control effect; nearly all actives have a fitted effect of over 50% in size
BAZ2B block = inhibitors of human BAZ2B bromodomain; 4.4% of 360,000 active; AID 504333; AlphaScreen BAZ2B-H3K14Ac peptide displacement; Q9UIF8; Potency, µM (top dose mostly 114 µM), for the others: at the highest dose activity change, negative = inhibition, actives largely listed as inhibitors; note: % is set by controls: 0 for no effect and ±100 for the full control effect; nearly all actives have a fitted effect of over 60% in size
Target sequence (Q9UIF8 whole entry, looked up): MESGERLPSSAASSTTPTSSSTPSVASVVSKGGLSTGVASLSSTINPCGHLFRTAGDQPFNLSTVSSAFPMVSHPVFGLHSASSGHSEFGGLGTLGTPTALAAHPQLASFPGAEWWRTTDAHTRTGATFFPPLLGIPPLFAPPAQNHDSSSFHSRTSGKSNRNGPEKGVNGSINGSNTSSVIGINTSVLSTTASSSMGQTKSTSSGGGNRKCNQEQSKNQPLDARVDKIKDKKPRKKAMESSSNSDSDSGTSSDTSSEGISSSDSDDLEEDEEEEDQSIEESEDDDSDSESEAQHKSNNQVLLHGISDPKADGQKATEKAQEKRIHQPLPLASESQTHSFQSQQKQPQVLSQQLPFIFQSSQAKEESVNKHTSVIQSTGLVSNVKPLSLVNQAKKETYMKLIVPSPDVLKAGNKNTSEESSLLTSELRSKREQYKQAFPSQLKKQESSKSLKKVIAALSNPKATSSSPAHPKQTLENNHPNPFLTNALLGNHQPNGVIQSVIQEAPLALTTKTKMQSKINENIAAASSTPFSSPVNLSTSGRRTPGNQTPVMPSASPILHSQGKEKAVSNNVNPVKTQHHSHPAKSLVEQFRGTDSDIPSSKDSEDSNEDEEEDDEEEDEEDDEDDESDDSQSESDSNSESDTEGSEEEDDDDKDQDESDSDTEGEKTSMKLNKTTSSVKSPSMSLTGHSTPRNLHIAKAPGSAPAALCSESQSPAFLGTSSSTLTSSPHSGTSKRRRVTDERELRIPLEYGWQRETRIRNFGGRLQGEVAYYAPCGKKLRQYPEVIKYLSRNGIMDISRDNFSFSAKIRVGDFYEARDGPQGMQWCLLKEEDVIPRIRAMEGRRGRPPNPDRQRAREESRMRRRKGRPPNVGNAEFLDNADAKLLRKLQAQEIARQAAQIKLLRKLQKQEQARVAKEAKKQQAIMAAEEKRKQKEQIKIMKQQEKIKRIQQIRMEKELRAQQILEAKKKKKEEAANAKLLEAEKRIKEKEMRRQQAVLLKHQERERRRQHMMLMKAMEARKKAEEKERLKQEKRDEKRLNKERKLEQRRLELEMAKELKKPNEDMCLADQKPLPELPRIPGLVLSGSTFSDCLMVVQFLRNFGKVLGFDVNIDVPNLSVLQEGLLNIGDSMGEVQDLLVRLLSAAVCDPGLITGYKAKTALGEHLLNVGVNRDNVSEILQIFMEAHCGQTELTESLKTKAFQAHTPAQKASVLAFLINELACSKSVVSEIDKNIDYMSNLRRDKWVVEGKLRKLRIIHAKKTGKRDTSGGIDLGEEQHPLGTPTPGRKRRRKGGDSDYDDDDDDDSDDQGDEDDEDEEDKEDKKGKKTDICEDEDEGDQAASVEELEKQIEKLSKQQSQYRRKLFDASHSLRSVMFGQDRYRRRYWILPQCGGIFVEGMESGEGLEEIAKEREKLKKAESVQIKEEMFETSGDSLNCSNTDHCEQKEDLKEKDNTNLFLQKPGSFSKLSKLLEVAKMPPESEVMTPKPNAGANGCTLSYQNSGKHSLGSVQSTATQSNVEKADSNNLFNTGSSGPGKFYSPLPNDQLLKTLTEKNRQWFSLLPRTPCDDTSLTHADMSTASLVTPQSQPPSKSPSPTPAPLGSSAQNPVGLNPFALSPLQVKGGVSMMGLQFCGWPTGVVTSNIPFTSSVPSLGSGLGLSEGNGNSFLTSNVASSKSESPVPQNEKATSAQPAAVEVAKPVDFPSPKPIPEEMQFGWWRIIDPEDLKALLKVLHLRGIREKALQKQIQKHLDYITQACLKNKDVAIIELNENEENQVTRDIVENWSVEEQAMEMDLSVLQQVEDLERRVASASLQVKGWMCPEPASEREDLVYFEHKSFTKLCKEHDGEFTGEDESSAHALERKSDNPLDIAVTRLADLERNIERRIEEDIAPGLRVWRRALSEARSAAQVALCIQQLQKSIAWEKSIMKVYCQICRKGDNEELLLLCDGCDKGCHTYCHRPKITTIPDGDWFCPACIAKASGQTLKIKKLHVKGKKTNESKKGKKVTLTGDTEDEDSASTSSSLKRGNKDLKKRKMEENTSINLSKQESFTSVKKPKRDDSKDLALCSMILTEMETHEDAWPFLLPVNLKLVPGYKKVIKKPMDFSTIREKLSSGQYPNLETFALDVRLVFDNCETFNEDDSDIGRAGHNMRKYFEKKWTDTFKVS
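In this displacement format the biotinylated H3(5-23) peptide acetylated at Lys14 serves as ligand at 50 nM, with BAZ2B at 50 nM in PBS pH 7.4 containing 0.01% Tween-20. Donor and acceptor beads are 10 ug/mL final.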
L3MBTL1 block = inhibitors of human L3MBTL1; AlphaScreen L3MBTL1–H3K9me1 peptide binding; 0.66% of 230,000 active; Potency, µM (doses to about 57.1 µM), without a hit: at the top dose activity, negative = inhibition, most hits filed as inhibitors; Q9Y468; note: % is set by controls: 0 for no effect and ±100 for the full control effect; nearly all actives have a fitted effect of over 60% in size
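Displacement of a biotinylated histone H3(1-15) peptide monomethylated at Lys9 (75 nM) from L3MBTL1 (50 nM) was measured by AlphaScreen after a 30 min room-temperature compound incubation; cefsulodin titration served as intraplate control.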
HP1b chromo inh = inhibitors of HP1-beta chromodomain binding to methylated histone tails; 0.56% of 390,000 active; Potency, µM (titrated, usually from 114 µM), inactives show top-dose activity change, negative = inhibition, usual class: inhibitors; AlphaScreen HP1-beta / biotin-H3K9me3 peptide binding; note: nearly all actives have a fitted effect of over 70% in size
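Compound inhibition of the preformed complex between 50 nM HP1-beta and 50 nM biotinylated H3K9me3 peptide was read by AlphaScreen. Buffer was PBS pH 7.4 with 0.01% Tween-20. Incubations ran 30 min at room temperature, with 10 ug/mL donor/acceptor beads.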
G9a block = G9a (human) methyltransferase inhibition | AID 504332 | G9a H3K9 monomethylation, AlphaScreen, 2 h | 8.8% of 350,000 active | Potency, µM (doses to about 102 µM), without a hit: at the highest dose activity, negative = inhibition, usual class: inhibitors | Q96KQ7; note: % is set by controls: 0 for no effect and ±100 for the full control effect; nearly all actives have a fitted effect of over 75% in size
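Quantitative HTS format: methyltransferase activity on a biotin-tagged H3K9 peptide is measured by AlphaScreen, using a rabbit anti-monomethyl-H3K9 antibody with streptavidin donor and anti-IgG acceptor beads. Final levels are 20 nM enzyme, 500 nM peptide, 20 uM SAM; 2 h RT.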
Sfp PPTase inh = inhibitors of Bacillus subtilis Sfp phosphopantetheinyl transferase; Potency, µM, for the others: largest response in the series, negative = inhibition, hits mostly inhibitors; AID 1490; 3.5% of 310,000 active; Q9F4F7; Biochemical Sfp PPTase activity, qHTS;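 note: the enzyme is Sfp with the accession as filed and its product quenches rhodamine fluorescence; 0% = enzyme reaction without inhibitor and -100% = no enzyme wells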
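Compounds were incubated with enzyme (final 15 nM) for 15 min at room temperature before substrate addition started the reaction. Fluorescence at 525 nm excitation, 598 nm emission was recorded immediately and after 30 minutes.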
Numbers without * were called inactive; ? = inconclusive; nt = no result given; [ ] = another dose, or the depositor's remark. The list is not random: actives were taken first. Their share in the collection is about 12%. Calls come from the whole dose curve; as a rule, active = well fitted curve in the direction sought with a large enough effect; inconclusive = small, poorly fitted or top-dose-only effect, or another doubt; inactive = no such curve, though single readings can be large; an effect the other way counts as inactive or inconclusive. Potency is the fitted concentration of half-maximal effect.

SMILES	JMJD2A Tudor inh	BAZ2B block	L3MBTL1 block	HP1b chromo inh	G9a block	Sfp PPTase inh
COc1ccc(Nc2c3c(nc4ccc(NC(=O)c5cc(Cl)ccc5OC)cc24)CCCC3)cc1OC	?	-26%	nt	-22%	?	nt
CN(CCc1ccccn1)S(=O)(=O)c1ccccc1F	?	?	2%	30%	45µM*	12%
CSc1ncc(CN2CCc3c([nH]c4ccccc34)C2c2cccc(O)c2)cn1 (configuration not stated)	?	40µM*	-2%	-20%	nt	6%
CN(C)CCNC(=O)c1ccc2c(c1)NC(=O)c1ccccc1S2	-10%	-8%	nt	10%	45µM*	0%
O=C1C(Cl)=C(N2CCOCC2)C(=O)N1c1cccc(C(F)(F)F)c1	-12%	8%	1%	72%	79µM*	-1%
CCc1ccccc1Nc1cc(C(=O)NC(C)c2ccccc2)c2ccccc2n1 (configuration not stated)	2%	nt	nt	56%	15%[59 µM]	nt
COc1ccc(-c2ccc3c(c2)S(=O)(=O)c2cccc(C(=O)N4CCN(C5CCCCC5)CC4)c2C3=O)cc1OC	79µM*	nt	-1%	-11%	nt	nt
Cc1ccccc1C(=O)NC(CC(C)C)C(=O)OCc1cc(=O)n2cc(Br)ccc2n1 (configuration not stated)	-10%	-3%	6%	16%	24%[59 µM]	-12%
CC1CCC(Nc2ncnc3onc(-c4ccc(Cl)cc4)c23)CC1 (configuration not stated)	17%	22%[57.1 µM]	nt	65%	0%[59 µM]	nt
O=Nc1ccc(O)c2ncccc12	28µM*	22µM*	?	-2%	?	?
CCOC(=O)C1=C(C)NC(=S)NC1c1ccco1 (configuration not stated)	?	-14%	-19%	12%	50µM*	71µM*
COc1cc(-c2cc(C(=O)Nc3ccc(S(=O)(=O)NCc4ccco4)cc3)c3ccccc3n2)cc(OC)c1OC	-16%	-2%	-11%	12%	-39%[59 µM]	4%
COc1ccc(NC(=O)c2oc3ccccc3c2NC(=O)c2cc(=O)c3ccccc3o2)cc1	-14%	-3%	nt	30%	-3%[59 µM]	nt
Cc1ccc2c(c1)c1c(n2CC(O)CNC2CCCC2)CCCC1 (configuration not stated)	18µM*	45µM*	nt	?	20µM*	-6%
O=C(c1ccco1)N1CCC[C@@]2(CCN(c3ncccn3)C2)C1	nt	nt	nt	nt	-7%[12.7 µM]	19%
CCOc1ccc(C(=O)Nc2nnc(C(C)C)s2)cc1OCC	-8%	4%	nt	2%	10µM*	89µM*
COc1ccc(NC(=O)CCc2ccccc2)cc1NC(=O)c1ccco1	-9%	0%	nt	22%	17%[59 µM]	-8%
NC(=O)CCCCC(=O)OCCCc1cccs1	89µM*	?	35%[11.4 µM]	4%	-6%[59 µM]	18%
Cc1cccc(-c2nc(CNC(=O)c3ccco3)cs2)c1	-9%	-14%	nt	37%	50µM*	-4%
Cc1noc(C)c1-c1ccc2ncnc(N3CCC(C(=O)O)CC3)c2c1	nt	nt	nt	nt	3%[0.501 µM]	12%
Cc1cc(C(=O)NNC(=S)Nc2ccccc2)nn1C	-13%[11.4 µM]	3%	-2%	80%	32µM*	14%
NC(N)=NS(=O)(=O)c1ccc(NC(=S)NC(=O)c2ccc(Br)cc2)cc1	-6%	-11%	-20%	12%	-43%	-13%
CCCN1CCN(C(=O)c2ccccc2-c2nc3ccccc3s2)CC1	-24%	-31%	-4%	23%	40µM*	10%
O=C(OCCC12CC3CC(CC(C3)C1)C2)c1ccc(NCc2cc(O)ccc2O)cc1	25µM*	nt	nt	?	nt	nt
CCOC(=O)C1CCCCN1Cc1cn(C)nc1-c1ccccc1F (configuration not stated)	5%	2%	nt	18%	-36%	6%
SMILES	JMJD2A Tudor inh	BAZ2B block	L3MBTL1 block	HP1b chromo inh	G9a block	Sfp PPTase inh
Cc1ccc(-c2nc3ncccc3o2)cc1NC(=O)c1cccc(OCC(C)C)c1	-10%	3%	nt	11%	-1%[59 µM]	nt
Cc1cccc(NC(=O)Nc2cccs2)c1C	-15%	-4%	nt	8%	1µM*	nt
COc1ccc(Cc2c(C)nn(-c3nc(C)c(C(=O)Nc4cccc(C(C)=O)c4)s3)c2C)cc1	-5%	-27%	nt	27%	-12%[59 µM]	nt
O=C(Nc1ccc(Cl)cc1)[C@@H]1[C@@H]2C(=O)N(c3cccc(F)c3)C(=O)[C@@H]2[C@H]2C=CC=NN21	?	-28%	-10%	-11%	8.9µM*	-3%
Cc1nc2c(-c3ccccc3)c(C)nn2c(C)c1CCC(=O)NCc1ccccc1Cl	2%	0%	nt	47%	5%[59 µM]	nt
Cc1cc(C)c(OCCOCCN2CCN(C)CC2)c(Cl)c1	1.6µM*	32µM*	-5%	?	3.5µM*	-30%
CCc1ccc(S(=O)(=O)/N=C2\C=CC(=O)c3ccccc32)cc1	nt	35µM*	nt	nt	14µM*	-28%
CCN1CCN(CC(=O)c2c[nH]c3ccccc23)CC1	-21%	3%	0%	26%	-7%[59 µM]	10%
Cc1ccc(-c2cc(C(F)(F)F)n3nc(C(=O)NCC45CC6CC(CC(C6)C4)C5)cc3n2)cc1	-5%	-5%	nt	50%	12%[59 µM]	nt
Cc1ccc(S(=O)(=O)N2CCCc3cc(NS(=O)(=O)c4ccc(F)cc4)ccc32)cc1	-9%	-22%	nt	41%	-18%[59 µM]	nt
COc1ccc(C2=NN(C(=O)CSc3nnc(C)c(=O)n3N)C(c3ccco3)C2)cc1 (configuration not stated)	-16%	?	nt	7%	?	3%
CCOC(=O)c1cc(S(=O)(=O)N2CCN(c3ccc(F)cc3)CC2)[nH]n1	-21%	?	nt	7%[57 µM]	28µM*	nt
CCOC(=O)CCCCC(=O)c1[nH]c(=O)[nH]c1CN1CCOCC1	35µM*	16µM*	?	-37%	?	8%
COc1ccc(N=C2SC(C(N)=O)CC(=O)N2Cc2ccc3c(c2)OCO3)cc1 (configuration not stated)	79µM*	79µM*	-24%	9%	-4%	12%
CCC(C(=O)Nc1cc(C)ccc1OC)n1nnc(C(=O)OC)c1C(=O)OC (configuration not stated)	-13%	3%	nt	15%	2%[59 µM]	nt
CCOc1ccc(-n2c(-c3ccccc3)nnc2-c2ccccc2)cc1	5%	0%	-7%	2%	9%	-1%
O=C(Cc1ccccc1)Nc1sc2c(c1C(=O)Nc1ccccc1Cl)CCC2	-2%	11%	nt	31%	6%[59 µM]	nt
COc1cc(/C=N/NC(=O)c2cccc(S(=O)(=O)N3CCOCC3)c2)cc(OC)c1O	-19%	-13%	-2%	17%	40µM*	-8%
